An excerpt weighted towards active compounds, which were near 2.2% of everything screened.
GASC-1 inh = inhibitors of human GASC-1 (JMJD2C) demethylase | Q9H3R0 | GST-JMJD2C(1-420) H3K9me3 demethylation, DELFIA europium | inhibition, % at 2.35 µM | actives 0.069% (n = 330,000);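 active = more than half of a compound's replicate wells show inhibition beyond 50%, single wells judged on their own value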;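 also: signal counts dimethyl H3K9 product captured on neutravidin plate; 0% = median of DMSO wells and 100% = 0.3 times that DMSO median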
PvdQ inh = P. aeruginosa PvdQ acylase inhibition; actives 0.063% (n = 340,000); inhibition, % at 10 µM; AID 488965; purified PvdQ acylase, fluorescence plate reader; in the data active = inhibition above about 30%, passing the limit was not always enough;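 also: 0% = vehicle neutral wells and 100% = reference inhibitor wells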
p-CIP stab down = p/CIP protein destabilization | F442A p/CIP-EGFP cells, EGFP fluorescence, 16 h | decrease of EGFP signal, % at 10 µM | actives 0.01% (n = 290,000) | AID 1984;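 active = EGFP signal decrease of at least 30% at 10 µM or well 3 SD below plate mean, unless failing retest; inactive = the rest, including hits failing retest or dose response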
PHOSPHO1 block = blocks human PHOSPHO1 phosphatase activity | actives 1.1% (n = 290,000) | AID 1565 | recombinant PHOSPHO1, absorbance phosphatase assay | Q8TCT1 | inhibition, % at 13.3 µM; in the data active = inhibition above about 60%
Target sequence (Q8TCT1 whole entry, looked up): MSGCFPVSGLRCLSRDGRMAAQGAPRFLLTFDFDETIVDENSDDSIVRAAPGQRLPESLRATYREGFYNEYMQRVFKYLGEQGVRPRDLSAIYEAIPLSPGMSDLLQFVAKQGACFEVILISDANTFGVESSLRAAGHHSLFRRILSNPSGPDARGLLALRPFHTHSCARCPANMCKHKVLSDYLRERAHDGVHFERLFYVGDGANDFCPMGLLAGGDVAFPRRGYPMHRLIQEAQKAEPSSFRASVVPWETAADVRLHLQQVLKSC
SUMO Mot1 rescue = inhibitors of SUMOylation pathway: yeast Mot1-301 growth rescue. S. cerevisiae Mot1-301 growth rescue, ATP luminescence, 38.5C; percent above DMSO median, 100 means doubled. growth rescue, % at 18.8 µM. actives 1% (n = 320,000);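 active = every valid replicate shows activation above 250% relative to neutral control wells; inactive = the rest, any valid replicate at or below 250%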;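 also: OY570 slx delta 5 strain wells were the positive control but not used for scaling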
HDAC3 inhib = inhibitors of human histone deacetylase 3; O15379; actives 0.15% (n = 320,000); recombinant HDAC3, fluorogenic peptide/trypsin coupled, fluorescence; inhibition, % at 8.3 µM; AID 2718; in the data active = inhibition above about 26%, passing the limit was not always enough
The depositor's hits bear a star; u = inconclusive; x = no result given.

SMILES | GASC-1 inh | PvdQ inh | p-CIP stab down | PHOSPHO1 block | SUMO Mot1 rescue | HDAC3 inhib
Cc1cc(C)c2c(=O)n(CC(=O)NCCCN3CCOCC3)sc2n1 | 2 | -6 | -11 | 37 | 353* | -8
CCn1c(-c2cc(-c3ccc(C)c(C)c3)nc3ccccc23)n[nH]c1=S | -3 | x | -13 | -103 | 9 | 7
COc1cc(C)ccc1OCC(=O)OCC(=O)NCC1CCCCC1 | 4 | -12 | x | x | -12 | 1
COc1ccc(O)c(CN2CCC(n3nccc3NC(=O)CCOc3ccccc3)CC2)c1 | -6 | -7 | -11 | 53 | -1 | -1
COc1ccc(OCc2n[nH]c(=S)o2)cc1 | 3 | -14 | -8 | 88* | -27 | -9
COc1cccc(CN2CCC(C(=O)N3CCC(C)CC3)CC2)c1 | 89 | -11 | -9 | 33 | 2 | 4
COc1ccccc1CN1CC(C(=O)N(C)CCc2nc3ccc(F)cc3[nH]2)CCC1=O (centres undefined) | 4 | -9 | -14 | 64* | -11 | -2
O=C1CC(c2ccco2)Sc2nc3ccccc3n21 (centres undefined) | 2 | 6 | 5 | 106* | 3 | -1
CSc1nc2cc(Oc3cccc(Cl)c3Cl)c(Cl)cc2[nH]1 | 5 | 1 | -15 | 44 | 9 | 29*
COc1ccc(NC(=O)c2cccc3cccnc23)cc1S(N)(=O)=O | -11 | 0 | -6 | 49 | 86 | -2
CC1=NN(C(C#N)c2ccccc2C)C(C)(C)C1 (centres undefined) | 10 | -10 | -2 | -22 | -2 | -2
C=CCn1c(COc2ccccc2F)nnc1SCC(=O)NC(=O)NCc1ccco1 | 5 | 8 | -19 | 81* | 4 | u
Cc1ccc(NC(=S)N2CCN(C)CC2)c(C)c1 | -19 | -7 | 5 | 0 | -5 | 1
C[C@@]12C(=O)Nc3ccc(Cl)cc3C(=O)N1[C@H]1c3ccccc3OC[C@@H]1[C@@H]2c1ccccc1 | 6 | 6 | x | x | 543* | 5
O=C(O)c1nn(CCSc2ccccc2F)c(=O)c2ccccc12 | 4 | 4 | -17 | 28 | 6 | -2
CCOC(=O)C1=C(O)c2ccccc2C(=O)/C1=C\c1ccc(C)cc1 | 9 | -10 | -20 | 12 | 280* | 9
CC1(C)NC(=O)N(CC(=O)OCC(=O)Nc2cccc(S(N)(=O)=O)c2)C1=O | -13 | -19 | -2 | 21 | 8 | 8
CC(C)CN(c1ccccc1)S(=O)(=O)c1nnc(NC(=O)C(C)C)s1 | 2 | -21 | -1 | x | 6 | 0
COc1cc(CNCc2ccc(C)cc2)cc(OC)c1OC | 2 | -1 | -2 | 34 | 80 | 3
CCCCOc1ccc(C(=O)NCC(=O)NC2CCCCC2)cc1 | x | -7 | x | x | -10 | 0
CC1(C)C(=O)OC(c2ccc([N+](=O)[O-])cc2)C(C)(C)C1=O (centres undefined) | -11 | -14 | -4 | 42 | 58 | 1
CCCCC(=O)Nc1ccc(C(=O)N(CC)c2ccccc2C)cc1 | 6 | -7 | 7 | 66* | -6 | -5
Cc1cc2c(=O)n(Cc3ccco3)c(SCC(=O)c3ccc(Cl)s3)nc2s1 | 0 | -2 | -1 | 22 | -17 | 27*
CSc1ncc(Cl)c(C(=O)Nc2ccc(NC(C)=O)cc2)n1 | 1 | -3 | 2 | 60* | 28 | -1
CCN(CC)C(=O)CSc1nnc(-c2cc3ccccc3cc2O)n1CC | 4 | -4 | 7 | 62* | 4 | -4
SMILES | GASC-1 inh | PvdQ inh | p-CIP stab down | PHOSPHO1 block | SUMO Mot1 rescue | HDAC3 inhib
Cc1cc(C(=O)CSc2nnc(-c3ccccc3)n2Cc2ccc3c(c2)OCO3)c(C)n1C | -28 | -21 | 7 | 95* | -9 | 4
COc1cccc(CNS(=O)(=O)c2c(C)nc3sccn3c2=O)c1 | 8 | -10 | -6 | 15 | -5 | 4
Cc1cc(C)c(NC(=O)c2cc3c(nc4sccn43)s2)c(C)c1 | -5 | -3 | -9 | 71* | -3 | 6
CCN(CC(=O)NCc1ccc(Cl)cc1)C(=O)CN1C(=O)NC(C)(c2ccccc2)C1=O (centres undefined) | -5 | -16 | 4 | 33 | 39 | -7
COc1ccc(C2=NOC(Cn3nc(C(=O)NCc4ccc(C)cc4)cc3-c3ccccc3)C2)cc1 (centres undefined) | -5 | -8 | x | x | -4 | 2
CCCc1nnc(NC(=O)Cn2c(=O)oc3ccccc32)s1 | 7 | -20 | 0 | -19 | -6 | 7
COc1cc(NC(=S)NCc2cccnc2)cc(OC)c1OC | -9 | -5 | -6 | 63* | 16 | -1
COc1cc2c(cc1OC)CN(C(=O)CSc1ccc(F)cc1)CC2 | 15 | -6 | x | x | 4 | 2
COc1ccc(CC2(CO)CCN(C(C)Cc3ccc(Cl)cc3)CC2)cc1 (centres undefined) | 6 | -7 | 2 | -11 | 142 | -3
COCCCN1CC(=O)N2C(c3ccc(OC)c(OC)c3)c3[nH]c4ccccc4c3C[C@H]2C1=O (some centres undefined) | 4 | -6 | -1 | 29 | 305* | -2
COc1ccccc1N(CC(=O)Nc1ccc2c(c1)OCO2)S(=O)(=O)c1ccccc1 | 10 | -8 | -9 | 92* | 489 | 3
Cc1ccc(NC(=S)N2CCCC(c3nc4ccccc4[nH]3)C2)cc1 (centres undefined) | 2 | -1 | 3 | -1 | 523* | -4
O=C(COC(=O)c1ncc(Cl)c(Cl)c1Cl)NCCc1ccccc1 | -3 | 5 | x | x | -26 | -3
O=C(NC1CCS(=O)(=O)C1)c1cccc(Br)c1 (centres undefined) | -1 | 41* | x | x | -6 | -2
CN1c2ccccc2C(C)(C)C12CCCC(=O)N2 (centres undefined) | 9 | 0 | 5 | 87* | 0 | 5
CCN(Cc1ccccc1)C(c1cc2cc(C)cc(C)c2[nH]c1=O)c1nnnn1CCOC (centres undefined) | -4 | 4 | -9 | 3 | -11 | 1
c1ccc(COc2ccc(OCCn3cncn3)cc2)cc1 | 11 | -7 | -4 | -6 | 252* | -1
COc1ccccc1N1CCN(C(=O)CSc2nc3ccccc3[nH]2)CC1 | 3 | -9 | -15 | 26 | -2 | 4
O=C(O)CCN1C(=O)/C(=C\c2ccc(-c3nc4ccccc4s3)o2)SC1=S | -26 | 1 | 1 | 94* | 26 | u
Clc1ccccc1-c1nnc2sc(-c3ccc(Br)o3)nn12 | -20 | 5 | 9 | 80* | 227 | -3
CCCCc1ccc(NC(=O)CN(C)CC(=O)Nc2ccccc2Cl)cc1 | 20 | -20 | -10 | 38 | 8 | 21
COc1ccc(C2(CNS(=O)(=O)c3ccccc3)CCOCC2)cc1 | 6 | -9 | 2 | 64* | 168 | -6
CCN(C[C@H]1N[C@@](C)(C(=O)OC)[C@H]2C(=O)N(Cc3ccccc3)C(=O)[C@@H]12)S(=O)(=O)c1ccc(OC)cc1 | 19 | -10 | x | x | -16 | -2
COc1ccc(NC(=O)CSc2nnc(Cc3cccs3)n2C)cc1 | 2 | 4 | x | x | 7 | -4
O=C(C[n+]1ccccc1)N1CCCc2ccccc21 | 21 | -24 | 2 | 51 | -5 | -2
Cc1[nH]c2ccc(-c3n[nH]c(=S)n3C)cc2c1C | -3 | 1 | 6 | 98* | 3 | -2

Compound activity (PubChem)
